Rows were chosen to be rich in hits. Some 15% of all compounds tested hit in one or more screens of this group.
DT40 TDP1 CPT: growth inhibition of DT40 Tdp1-/-;hTDP1 cells with camptothecin (screen for TDP1 inhibitors); actives 12% (n = 420,000); Potency, µM (doses to about 46.2 µM), usual class: inhibitors; chicken DT40 Tdp1-/-;hTDP1 cells + 20 nM CPT, ATP luminescence, 48 h; AID 686979; further: nearly all actives have a fitted effect of over 55% in size
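Chicken DT40 Tdp1-/- cells stably complemented with human TDP1 were seeded at 400 cells/well in medium containing 20 nM camptothecin, exposed to pin-transferred compounds, and grown at 37 °C for at least 48 hr. Viability was read as ATP luminescence.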
VP16 counter: Gal4-VP16 reporter inhibition counter-screen. Drosophila S2 Gal4-VP16 UAS-luciferase, luminescence, 20 h. AID 2546. Potency, µM (titrated, usually from 53.6 µM), hits mostly inhibitors. actives 3.5% (n = 310,000);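 further: Gal4-VP16 expression switched on by copper sulfate through the metallothionein promoter; nearly all actives have a fitted effect of over 50% in size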
ALOX12 inh: inhibitors of human 12S-lipoxygenase ALOX12. purified 12hLO, xylenol orange hydroperoxide absorbance. AID 1671190. actives 1.1% (n = 580,000). Potency, µM (top dose mostly 108 µM), hits mostly inhibitors. P18054
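Purified human 12hLO (150 nM final) in 25 mM Hepes, 0.01% Triton X-100, pH 7.0 was preincubated 15 min at room temperature with compound. Then 40 uM arachidonic acid was added, 30 min. Hydroperoxide was read by Fe-XO absorbance ratio 573/405 nm.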
ELG1 DNA repair: ELG1-dependent DNA repair inhibition. actives 2.3% (n = 330,000). Potency, µM (top dose mostly 46.1 µM), actives largely listed as inhibitors. AID 504467. HEK293T ELG1-luciferase reporter, luminescence, 16 h; DNA damage induced by 5-fluorouridine; further: nearly all actives have a fitted effect of over 55% in size
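DMSO vehicle served as the neutral condition. Each well held 2,000 cells given 5-fluorouridine plus compound; after 16 hr at 37 °C/5% CO2, ONE-Glo was added and luciferase measured 30 min later.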
TDP1 cell noCPT: qHTS for Inhibitors of human tyrosyl-DNA phosphodiesterase 1 (TDP1): qHTS in cells in absence of CPT | DT40 Tdp1-/- hTDP1 cells, no CPT, ATP luminescence, 48 h | Potency, µM (top dose mostly 46.2 µM), hits mostly inhibitors | actives 15% (n = 420,000) | AID 686978, 2013; further: nearly all actives have a fitted effect of over 55% in size
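Cells were dispensed at 400 per well, compounds added by pin tool, plates incubated ≥48 hr at 37 °C, then CellTiter-Glo added for 30 min at room temperature before luminescence reading. Line: DT40 Tdp1-/- complemented with hTDP1; camptothecin omitted.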
RORg inh: ROR gamma (mouse) transcription inhibition; Drosophila S2 Gal4-RORgamma UAS-luciferase reporter, 20 h; P51450; Potency, µM (series often up to 53.6 µM), hits mostly inhibitors; actives 5.4% (n = 310,000); further: nearly all actives have a fitted effect of over 60% in size
Target sequence (P51450 whole entry, looked up, the tested form may be a part): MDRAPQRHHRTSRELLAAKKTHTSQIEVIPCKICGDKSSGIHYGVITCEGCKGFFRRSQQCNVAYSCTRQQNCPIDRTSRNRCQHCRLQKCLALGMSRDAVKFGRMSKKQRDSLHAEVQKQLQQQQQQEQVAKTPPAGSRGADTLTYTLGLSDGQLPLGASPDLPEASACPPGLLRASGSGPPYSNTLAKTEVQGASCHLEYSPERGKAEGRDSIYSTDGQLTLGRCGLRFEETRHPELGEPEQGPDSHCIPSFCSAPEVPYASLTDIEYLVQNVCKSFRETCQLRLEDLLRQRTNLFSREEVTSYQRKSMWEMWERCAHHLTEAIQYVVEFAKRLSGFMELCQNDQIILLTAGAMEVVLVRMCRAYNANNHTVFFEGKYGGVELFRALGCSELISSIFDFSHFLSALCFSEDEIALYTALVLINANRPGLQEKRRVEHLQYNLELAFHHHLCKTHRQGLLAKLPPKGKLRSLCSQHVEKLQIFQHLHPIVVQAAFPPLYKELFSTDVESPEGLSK
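Stably transfected Drosophila Schneider cells are the test system, with ROR gamma fused to Gal4 and luciferase under UAS control; luminescence is read after 20 hr of 700 uM copper sulfate induction at ambient temperature.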
A number is an active result; n = inactive; u = inconclusive; x = no result given; [ ] = another dose, or the depositor's remark. The call rests on the fitted dose curve; in most records, active means well fitted curve in the direction sought with a large enough effect; inconclusive means small, poorly fitted or top-dose-only effect, or another doubt; inactive means no such curve, though single readings can be large; an effect the other way counts as inactive or inconclusive.

SMILES	DT40 TDP1 CPT	VP16 counter	ALOX12 inh	ELG1 DNA repair	TDP1 cell noCPT	RORg inh
COc1ccc(S(=O)(=O)N2CCCC(C(=O)Nc3cccnc3)C2)cc1Cl (stereo not drawn)	16.4µM	u	u	23.1µM	14.6µM	u
N#Cc1ccc(C(=O)NC(=S)N2CCOCC2)cc1	n	x	n	n	n	x
CC(=O)N1CCC(N[C@H]2CC(C)(C)[C@@H]3C[C@@](C)(O)CC[C@]23CCC(=O)NCCN2CCOCC2)CC1	x	x	n	x	x	x
O=C(NNC(=O)c1cc(-c2ccc(Cl)cc2Cl)nc2ccccc12)Nc1ccccc1	u	n	n	u	20.6µM	u
Clc1ccc(C2=Nn3c(nnc3-c3cc(-c4ccccc4)n[nH]3)SC2)cc1	u	n[0.365 µM]	n	u	18µM	u
COC(=O)c1cnc(Nc2nc(C(N)c3ccccc3Cl)cs2)nc1C(F)(F)F (stereo not drawn)	u	x	n	x	26µM	x
COc1ccc(-c2nnc3n2CCN(C(=O)C2CCCC2)C3)cc1	x	x	n	x	x	x
CC(=O)Nc1ccc(CC(=O)Nc2ccc3c(c2)OC2(CCCC2)O3)cc1	n	x	n	x	n	x
CCCCCn1c(N2CCN(c3cccc(Cl)c3)CC2)nc2c1c(=O)[nH]c(=O)n2C	20.6µM	n	n	23.1µM	23.1µM	u
COc1ccc(-c2noc(-c3cccn3CC(=O)N3CCC(C)CC3)n2)cc1F	x	x	n	x	x	x
COc1ccc(C2CC(c3ccccc3)=NN2S(=O)(=O)c2ccc(C)cc2)c(OC)c1 (stereo not drawn)	8.2µM	n	n	n	7.3µM	n
COc1cc(OC)cc(OCc2nc3c(n2Cc2ccccc2)C(=O)N(Cc2ccccc2C#N)CCN3)c1	x	x	n	x	x	x
Cc1ccsc1/C=N/NC(=O)c1ccncc1	n	7.1µM	n	n	n	3.5µM
COc1ccc2c(CNCCc3cccs3)c(C(=O)O)n(Cc3ccccc3)c2c1	u	x	n	x	u	x
C=C[C@@H]1c2ccccc2N(S(=O)(=O)c2ccc(C)cc2)[C@H](c2ccc(C(F)(F)F)cc2)C1(C#N)C#N	23µM	x	n	n	12µM	x
Cc1cc(C)c(OCC(=O)Nc2nc(-c3ccccn3)cs2)c(C)c1	3.66µM	u	n	u	4.11µM	2.82µM
NCCNC(=O)Cn1c(=O)c2c3c(sc2n(Cc2ccccc2)c1=O)CCCC3	20.6µM	n	n	n	23.1µM	n
CCCc1nc(SCC(=O)N2CCN(c3ccccc3)CC2)c2c(=O)n(C)c(=O)n(C)c2n1	6.51µM	n	n	u	7.31µM	u
Cc1cc(C(=O)CSc2nc3ccc(Cl)cc3[nH]2)c(C)n1CC1CCCO1 (stereo not drawn)	9.2µM	u	n	23µM	5.8µM	n
COc1ccc(-c2ccc3ncc(Nc4ccccc4C)n3n2)cn1	x	x	n	x	x	x
O=C1NCCOCCCN(C(=O)C2CC2)[C@H]2CCCC[C@@H]12	x	x	n	x	x	x
COc1ccc(C(=O)N2CCC(N3C(=O)C(O)C34CCCCC4)CC2)c(OC)c1 (stereo not drawn)	x	x	n	x	x	x
c1ccc2oc(SCc3cn4ccccc4n3)nc2c1	n	16µM	n	u	n	8.9µM
Fc1cc(Cl)ccc1NC1=NCCCCC1	n	n	n	n	n	n
O=C(NCCc1csc(-c2ccccn2)n1)c1ccccc1	x	x	n	x	x	x
CC(C)CC(=O)NC(Nc1ccc([N+](=O)[O-])cc1)C(Cl)(Cl)Cl (stereo not drawn)	18µM	n	u	u	23µM	u
O=C(CN(Cc1ccccc1)C(=O)c1cc2c(s1)CCC2)NCc1cccs1	n	n	n	u	u	u
